In the library only some 21% were active in any assay of this set; here they are far more common.
Shiga inhibitor = Shiga toxin inhibition | 9.2% of 290,000 active | Vero cells, Shiga toxin protein synthesis inhibition reporter | AID 2315 | inhibition, % at 38.7 µM; in the data active = inhibition mostly above about 28%, no sharp cut-off; inactive = mostly below about 43%; also: 0% is about no effect
NS1 inh = influenza NS1 inhibition | Potency, µM (top dose mostly 46.1 µM), inactives show at the top dose activity, positive = more growth | 0.4% of 270,000 active; calls by dose curve; also: potency is read from the fitted curve at half-maximal effect; actives are rising curves; nearly all actives have a fitted effect of over 50% in size
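Compounds were scored for reversing the slow growth caused by influenza A NS1 in S. cerevisiae, measured by optical density at 600 nm. Assay medium contained 2% galactose at pH 6.0; NS1-free yeast of the same strain were the positive control.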
Pf growth 48h = inhibits P. falciparum growth in the first generation, 48 h. 5.9% of 310,000 active. Potency, µM (highest dose often 28.7 µM), for the others: top-dose activity change, negative = inhibition, hits mostly inhibitors. P. falciparum luciferase growth in erythrocytes, 48 h; also: potency is read from the fitted curve at half-maximal effect; % is scaled to controls: 0 for no effect and ±100 for the full control effect
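Luciferase-expressing parasites in RBCs, 2% Hct / 0.1% parasitemia final; RPMI 1640 + 0.5% Albumax; 37 C, 5% CO2, one generation; luminescence read-out, lower signal = inhibition.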
CHX counter = counter-screen for Shiga toxin inhibitors: cycloheximide protein synthesis inhibition; cell reporter, cycloheximide protein synthesis inhibition counterscreen; max response, %; 12% of 300,000 active; AID 2314; in the data active = max response mostly above about 13%, no sharp cut-off; inactive = mostly below about 14%; also: read at 38.3 µM for the half of the compounds with a filed dose; 0% is about no effect
FBPA Giardia inh = blocks Giardia fructose-bisphosphate aldolase activity | purified Giardia FBPA | Potency, µM (doses to about 59.6 µM), for the others: at the highest dose activity, negative = inhibition, most hits filed as inhibitors | 0.71% of 290,000 active | A8B2U2 | AID 2451; also: potency is read from the fitted curve at half-maximal effect; % is scaled to controls: 0 for no effect and ±100 for the full control effect; nearly all actives have a fitted effect of over 55% in size
Target sequence (A8B2U2 whole entry, looked up): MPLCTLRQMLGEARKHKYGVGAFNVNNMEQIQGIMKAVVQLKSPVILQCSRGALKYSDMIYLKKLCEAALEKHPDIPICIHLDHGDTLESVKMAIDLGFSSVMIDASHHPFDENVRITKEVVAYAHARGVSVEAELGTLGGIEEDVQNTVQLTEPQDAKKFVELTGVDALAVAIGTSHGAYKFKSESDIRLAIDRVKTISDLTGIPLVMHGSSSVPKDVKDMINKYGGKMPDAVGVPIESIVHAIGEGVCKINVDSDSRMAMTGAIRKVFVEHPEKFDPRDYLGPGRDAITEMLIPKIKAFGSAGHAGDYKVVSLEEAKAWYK
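40 nM FBPA preincubated 10 min at RT with compound (up to 57.5 uM final), then substrate plus GAPDH/TPI/NAD/arsenate coupling and diaphorase/resazurin added. Fluorescence read after 20 min at RT, 525/598 nm.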
Pf growth 96h = P. falciparum growth inhibition at 96 hour, primary screen for plastid delayed-death inhibitors; P. falciparum luciferase reporter growth, 96 h; Potency, µM (titrated, usually from 28.7 µM), without a hit: at the highest dose activity change, negative = inhibition, hits mostly inhibitors; 6.9% of 320,000 active; AID 504834; also: potency is read from the fitted curve at half-maximal effect; % is scaled to controls: 0 for no effect and ±100 for the full control effect
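Compounds incubated with erythrocytes infected by luciferase-expressing P. falciparum (2% hematocrit, 0.05% parasitemia final) for 96 hours, 37 C in 5% CO2. Growth inhibition scored as decreased luciferase luminescence.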
* = called active by the depositor; [ ] = remark or other dose. Unless noted, calls follow the shape of the dose curve; as a rule, active = well fitted curve in the direction sought with a large enough effect; inconclusive = small, poorly fitted or top-dose-only effect, or another doubt; inactive = no such curve, though single readings can be large; an effect the other way counts as inactive or inconclusive.

How did CCCOc1ccc(-c2c(C(=O)N/N=C(\C)COc3ccccc3)nnn2-c2nonc2N)cc1 do in these assays?
Shiga inhibitor: -11; NS1 inh: inconclusive; Pf growth 48h: -1%; CHX counter: -4; FBPA Giardia inh: -5%; Pf growth 96h: 41%

Results for O=C1CC(N2CCOCC2)=NN1c1ccc([N+](=O)[O-])cc1 ?
Shiga inhibitor: 29; NS1 inh: 1%; Pf growth 48h: inconclusive; CHX counter: 18*; FBPA Giardia inh: -13%; Pf growth 96h: inconclusive

What do the screens show for `O=C(O)c1cc(Br)ccc1NN=C1CCCCC1`?
Shiga inhibitor: 18; NS1 inh: -3%; Pf growth 48h: 6%; CHX counter: 21*; FBPA Giardia inh: -19%; Pf growth 96h: 10%

Results for COc1ccc(OC)c(NC(=O)CSc2nncc3ccc(OC)c(OC)c23)c1 ?
Shiga inhibitor: -4; NS1 inh: inconclusive; Pf growth 48h: inconclusive; CHX counter: -2; FBPA Giardia inh: -28%; Pf growth 96h: 9.3µM*

How did Cn1nnc2cc(NC(=O)Nc3cccc(Cl)c3)ccc21 do in these assays?
Shiga inhibitor: 52*; NS1 inh: 1%; CHX counter: 37*; FBPA Giardia inh: -7%; Pf growth 96h: 2%

Results for CCNC(=O)C(=O)Nc1ccc([N+](=O)[O-])cc1 ?
Shiga inhibitor: -1; Pf growth 48h: 45%; CHX counter: 5; FBPA Giardia inh: 2%; Pf growth 96h: inconclusive

Results for COc1ccc(CCNC(=O)c2cc(COc3c(F)cccc3F)on2)c(OC)c1 ?
Shiga inhibitor: 70*; NS1 inh: -33%; Pf growth 48h: 6%; CHX counter: 37*; FBPA Giardia inh: 3%; Pf growth 96h: inconclusive

Results for Cc1cc(C)n(C(=O)Cn2nc(C(F)F)cc2C)n1 ?
Shiga inhibitor: -3; NS1 inh: 7%; Pf growth 48h: 5%; CHX counter: 3; FBPA Giardia inh: 1%; Pf growth 96h: 1%

Results for COC(=O)c1cc(C(=O)c2cc(F)ccc2O)cn2c(=O)c3c(C)c(C)sc3nc12 ?
Shiga inhibitor: 9; NS1 inh: -2%; Pf growth 48h: 2.1µM*; CHX counter: -3; FBPA Giardia inh: -14%; Pf growth 96h: 2.6µM*

Results for Cc1ccc(C(=O)CC(c2cccs2)S(=O)(=O)c2ccc(C)cc2)cc1 (stereo not given) ?
Shiga inhibitor: 38; NS1 inh: 5%; Pf growth 48h: 57%; CHX counter: 23*; FBPA Giardia inh: 6%; Pf growth 96h: 20%

How did Cc1cc(N2CCCCCC2)nc2ccccc12 do in these assays?
Shiga inhibitor: 12; NS1 inh: -58%; Pf growth 48h: -23%; CHX counter: 19; FBPA Giardia inh: inconclusive; Pf growth 96h: inconclusive

How did Cc1cc(NC(=O)NC(=O)c2cccc(OC(F)(F)C(F)F)c2)n[nH]1 do in these assays?
Shiga inhibitor: 69*; NS1 inh: 7%; Pf growth 48h: 104%; CHX counter: 27*; FBPA Giardia inh: 9%; Pf growth 96h: inconclusive

What do the screens show for `CC(=O)Oc1ccc(N2C(=O)CCC2=O)cc1`?
Shiga inhibitor: -5; NS1 inh: -1%; Pf growth 48h: 23%; CHX counter: -1; FBPA Giardia inh: 0%; Pf growth 96h: -12%

How did NC(=S)N/N=C/c1c(O)c(Br)cc2oc3c(c12)CCCC3 do in these assays?
Shiga inhibitor: -8; NS1 inh: 3%; Pf growth 48h: 3.3µM*; CHX counter: 1; FBPA Giardia inh: 13%; Pf growth 96h: inconclusive

What do the screens show for `Cc1ccc2c(c1)N(C(=O)CCC(=O)NCc1ccccn1)CC(C)O2` (stereo not given)?
Shiga inhibitor: -1; NS1 inh: -4%; Pf growth 48h: inconclusive; CHX counter: -2; FBPA Giardia inh: 3%; Pf growth 96h: 3%

What do the screens show for `Cc1cn(C2OC(COC(=O)c3ccccc3)C(OC(=O)c3ccccc3)C2OC(=O)c2ccccc2)c(=O)[nH]c1=O` (stereo not given)?
Shiga inhibitor: -1; NS1 inh: inconclusive; Pf growth 48h: inconclusive; CHX counter: 1; FBPA Giardia inh: 4%; Pf growth 96h: inconclusive

Results for CCOC(=O)c1ccc(N=C2C(=S)N(c3ccc(C(=O)OCC)cc3)C(=N)N2/N=C/c2ccccc2)cc1 ?
Shiga inhibitor: 33*; NS1 inh: 13%; Pf growth 48h: inconclusive; CHX counter: 12; FBPA Giardia inh: 0%; Pf growth 96h: 10µM*

What do the screens show for `O=C(/C=C/c1ccc(Cl)cc1)N(Cc1ccccc1)c1ccccn1`?
Shiga inhibitor: 107*; NS1 inh: -8%; Pf growth 48h: inconclusive; CHX counter: 21*; FBPA Giardia inh: -8%; Pf growth 96h: -39%

Results for CC(C)C[C@@H](COCc1cccc(Cl)c1)N1CCN(C(=O)c2cccc(C(F)(F)F)c2)CCC1=O ?
Shiga inhibitor: -3; CHX counter: -1; FBPA Giardia inh: -5%

Results for CCN(CC)S(=O)(=O)c1ccc(C(C)NC(=O)C2CCCN2C(=O)c2cccs2)cc1 (stereo not given) ?
Pf growth 48h: -2%; Pf growth 96h: inconclusive

How did N/C(Cc1ccc(Cl)cc1)=N\OC(=O)C1CCCCC1 do in these assays?
Shiga inhibitor: 69*; NS1 inh: -63%; Pf growth 48h: 5.9µM*; CHX counter: 53*; FBPA Giardia inh: 4%; Pf growth 96h: 43%

How did Cc1ccc(NC(=O)C[n+]2ccccc2)cc1C do in these assays?
Shiga inhibitor: 7; NS1 inh: 19%; Pf growth 48h: 14%; CHX counter: -2; FBPA Giardia inh: -3%; Pf growth 96h: 9.3µM*

Results for COc1ccc(-n2cc(-c3ccc(C)cc3)[n+]3c2SCC3)cc1 ?
Shiga inhibitor: -9; NS1 inh: 5%; Pf growth 48h: 0.59µM*; CHX counter: -8; FBPA Giardia inh: -2%; Pf growth 96h: inconclusive

What do the screens show for `COc1ccc(NC(=O)N2CC[C@@]3(CCCN(C(=O)c4c(C)noc4C)C3)C2)cc1`?
FBPA Giardia inh: -15%

Results for O=C(CN1CCN(Cc2ccccc2)CC1)N/N=C/c1cccnc1 ?
Shiga inhibitor: -13; NS1 inh: 9%; Pf growth 48h: 9%; CHX counter: -3; FBPA Giardia inh: 7%; Pf growth 96h: 1%

Results for CO[C@@H]1COC(=O)C/C=C\[C@@H](C)COC(=O)[C@H](COCc2ccccc2)NC(=O)C/C=C\[C@H]1C ?
FBPA Giardia inh: 0%[12.9 µM]

What do the screens show for `CCOc1ccc(C(O)(c2ccccc2)C(CN2CCCC2)c2ccccc2)cc1` (stereo not given)?
Shiga inhibitor: 20; NS1 inh: 1%; Pf growth 48h: 12µM*; CHX counter: -2; FBPA Giardia inh: 3%; Pf growth 96h: 121%

Results for CC(=O)c1ccc(OCCCCOc2ccc(C(C)=O)cc2)cc1 ?
Shiga inhibitor: -15; NS1 inh: 12%; Pf growth 48h: -10%; CHX counter: -3; FBPA Giardia inh: -7%; Pf growth 96h: -3%

Results for N=C1C(c2ccccc2)=C(O)CN1c1cccc(S(=O)(=O)N2CCCCC2)c1 ?
Shiga inhibitor: -6; NS1 inh: -5%; Pf growth 48h: inconclusive; CHX counter: -1; FBPA Giardia inh: 1%; Pf growth 96h: inconclusive
